# Hits are enriched below; roughly 4% of the tested compounds scored in any of these assays.
# KKLEB tox – cytotoxicity in KKLEB CF airway cells, primary screen, cytotoxicity control for CF NF-kB inhibitor project, cell-based, uHTS, fluorescence assay plates; AID 602141, 2011; KKLEB CF airway cells viability, ATPlite luminescence, overnight; hits give low values; cells stimulated with P. aeruginosa culture filtrate; activity change (cytotoxicity), % at 5 µM; 360,000 compounds, 0.36% hits;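 active = corrected activity change at or below -50% at 5 µM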
# TROY signal inh – inhibitors of TROY-driven NF-kB signaling, primary screen, Q293 LMP1-TROYcd cells, NF-kB luciferase, uHTS; AID 1347056, 2019; inhibition, % at 10 µM; 360,000 compounds, 0.98% hits; Q293 LMP1-TROYcd NF-kB luciferase reporter, 4 h;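 active = compounds whose plate-normalised and pattern-corrected inhibition of the luciferase reporter signal at the single screening dose is 50% or more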
# CF NFkB inh – inhibitors of PAF-induced NF-kB signaling, primary screen, cell-based, GFP fluorescence, uHTS | KKLEB NF-kB-GFP reporter, GFP fluorescence overnight | inhibition, % at 5 µM | 360,000 compounds, 0.86% hits | AID 588850, 2011;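 active = at least 50% inhibition at 5 µM, scaled per plate between neutral and stimulator controls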;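 note: PAF is a Pseudomonas aeruginosa culture filtrate used as stimulus; plate controls were PAF-stimulated DMSO wells for no effect and unstimulated DMSO wells for full effect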
# TWEAK Fn14 block – inhibitors of TWEAK-Fn14 signaling, primary screen, luciferase reporter cells, uHTS; inhibition, % at 10 µM; 360,000 compounds, 2% hits; TWEAK-stimulated Fn14 reporter cells, luciferase luminescence, 8 h; in the data active = inhibition above about 50%
# Peg3 prom inh – Peg3 promoter-driven luciferase inhibitors, primary screen, cell-based, HeLa, luciferase luminescence; inhibition, % at 20 µM; 360,000 compounds, 1.7% hits; AID 588405, 2011; HeLa PEG-Prom luciferase reporter, overnight;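 active = inhibition of at least 50% at 20 µM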
# HIF-2a inh – HIF-2a reporter inhibitors, primary screen, luminescence, 786-0 RCC cells; 360,000 compounds, 0.72% hits; 786-0 RCC cells HIF-2a reporter, luciferase luminescence, overnight; inhibition, % at 18.8 µM;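 active = inhibition of the luminescence signal of 40% or more relative to plate controls, in a single-dose primary screen at 18.75 µM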
# Active calls of the source: *; x = no result shown.
SMILES,KKLEB tox,TROY signal inh,CF NFkB inh,TWEAK Fn14 block,Peg3 prom inh,HIF-2a inh
COc1ccc(S(=O)(=O)N2CCOCC2)cc1C(=O)N1CCCCC1,26,5,-32,-6,-5,12
COc1ccc(-c2cc3nc(NCc4ccc(N(C)C)cc4)n(C)c(=O)c3s2)cc1OC,-4,26,0,80*,-7,-98
O=C(CSc1nnc(NC(=O)c2ccc3c(c2)OCO3)s1)NCc1ccco1,-17,1,-1,61*,-17,-124
CCn1nnc2cc(C(=O)NCCc3ccccc3F)ccc21,-2,31,11,82*,1,5
Cc1cc(C)c2nc(N3CCC(C(=O)NCCCN4CC(C)CC(C)C4)CC3)sc2c1 (stereo not given),-9,-50,17,-33,104*,-57
O=C(CCNS(=O)(=O)c1ccc2c(c1)CCC(=O)N2)Nc1ccc2c(c1)OCCO2,-1,56*,8,68*,-38,18
Cc1ccc(-c2nc(N)sc2-c2ccccc2)cc1C,6,53*,-5,86*,12,28
C=CCn1c(C)cc(C(=O)Cn2nc(C(=O)O)c3ccccc3c2=O)c1C,-25,35,12,55*,-216,-189
O=C(O)C(Cc1ccccc1)N1CCS(=O)(=O)CC1 (stereo not given),10,22,-5,6,-2,19
COc1cc(OC)c(NC(=O)CCNS(=O)(=O)c2ccc3c(c2)oc(=O)n3C)cc1Cl,2,-9,13,2,13,14
Nc1ccc(O)cc1C(=O)OCC(=O)c1ccc(C2CCCCC2)cc1,13,25,-3,102*,-60,6
C[C@@H]1CC[C@]2(O[C@H](CCO)C[C@H](O)[C@H]2O)O1,9,1,-48,6,-4,2
CC1(C)C(=O)N(c2ccccc2)C1c1ccccc1O (stereo not given),-11,8,18,19,52*,36
Cc1cc2c(cc1C)-n1nnnc1C(N1CCN(C(=O)OCc3ccccc3)CC1)C(=O)N2 (stereo not given),x,x,x,x,x,0
FC(F)(F)c1cccc(CC2CN(Cc3ccccc3)Cc3ccccc3N2c2cc(Cl)cc(Cl)c2)c1 (stereo not given),-7,35,-7,91*,-4,8
Cc1ccc(-n2ncc(C(=O)Nc3cc(Cl)cc(Cl)c3)c2C2CCNCC2)cc1C,-42,-6,37,-4,60*,-15
COc1ccc(N/C=C/C(=O)c2ccccc2)cc1,-54*,40,-18,90*,-36,-55
COc1ccc(C[C@H]2CN3C(=NC[C@H]3Cc3ccccc3)N2CCNC(=O)CCC2CCCCC2)cc1,-16,-13,22,-5,90*,-6
O=C1N/C(=C/c2ccc(N3CCOCC3)o2)C(=O)N1c1ccccc1,9,20,-20,53*,-8,19
CC(=NNc1nc2ccccc2o1)c1cc2ccccc2cn1,-7,-19,-10,34,89*,-57
CCn1c(O)c(/C=N/N=C/c2ccccc2)c2ccc(C3=NNC(=O)CC3)cc21,6,5,-10,37,50*,14
CC(C)CC(=O)Nc1ccc(-c2nc3ccccc3c(=O)o2)cc1,5,3,-4,-1,3,-66
COc1ccc(S(=O)(=O)N2CCC(C(=O)NCCC3=CCCCC3)CC2)cc1OC,10,-12,8,21,-3,19
CC12CNCC(C)(CN(C3(O)C(=O)Nc4ccc(Br)cc43)C1)C2=O (stereo not given),4,-9,4,11,8,17
Cc1nc([N+](=O)[O-])c(Br)n1Cc1ccccc1,-3,9,34,6,-1,18
SMILES,KKLEB tox,TROY signal inh,CF NFkB inh,TWEAK Fn14 block,Peg3 prom inh,HIF-2a inh
Nc1ccc2nc(-c3cccnc3)[nH]c2c1,-3,-9,12,-2,-22,-35
COc1ccccc1NS(=O)(=O)c1ccc2oc(SCc3ccc(C#N)cc3)nc2c1,2,39,-1,58*,28,26
CC(C)CCN1C(=O)c2ccc(C(=O)OCC(=O)N(CC(C)C)C3CCS(=O)(=O)C3)cc2C1=O (stereo not given),-6,0,-2,-15,10,0
Cc1ccc2[nH]nc(C(=O)N3CCCC(C(=O)c4ccc(Cl)cc4)C3)c2c1 (stereo not given),3,48,3,59*,29,5
COc1ccc(C(=O)NCC(=O)OCC(=O)Nc2c(C)n(C)n(-c3ccccc3)c2=O)cc1,-6,-4,-5,18,11,9
COc1cccc(/C=C2\SC(=S)N(CCC(=O)N3CCCCC3CCO)C2=O)c1 (stereo not given),-16,-10,31,5,43,31
O=CNc1cc(-c2ccccc2)cn2c(-c3ccc(F)c(Cl)c3)cnc12,-16,9,0,24,10,-13
O=C(O)c1ccccc1Nc1cccc(C(F)(F)F)c1,-59*,-5,12,5,1,-13
COc1ccc(O)c(C(=O)c2cc(SCC(=O)O)c3nc4sc5c(c4c(=O)n3c2)CCCC5)c1,15,30,-18,-73,-23,-90
CCOc1ccc2c(c1)C(=NNC(=O)c1ccncc1)c1cc(OCC)ccc1-2,10,-37,-39,2,55*,-126
COc1cc2nc(N3CCN(C(=O)c4ccco4)CC3)nc(N)c2cc1OC,2,-12,-21,-32,56*,-2
Nc1ccc(Oc2cccc(Oc3ccc(N)cc3)c2)cc1,9,60*,-12,82*,30,90*
CC1(C)CC(=O)C2=C(C1)N=C1c3ccccc3C(=O)C1C2c1ccc(Cl)cc1 (stereo not given),4,26,35,66*,58*,47*
Cc1ccc(S(=O)(=O)N2CCN=C2SCc2ccccc2)cc1,-3,-25,10,-8,16,2
COc1c(-c2ccc(O)cc2)oc2cc(O)cc(O)c2c1=O,-5,-28,-12,8,17,-18
COc1cccc(Nc2nc(C(N)Cc3ccc(Cl)cc3)cs2)n1 (stereo not given),-14,-24,15,-6,99*,12
COCCCC1CCN(C(=O)C2CCC(=O)N(C3CCCC3)C2)CC1 (stereo not given),19,-14,-10,-8,0,3
COc1ccc(CNC(=O)c2c(N)n(CCCN3CCOCC3)c3nc4ccccc4nc23)cc1,-6,0,-20,22,70*,-12
